Test results reported in PubChem BioAssay.

assay: JC-1 mitochondrial potential readout, lung cancer cells – cell-based, A549, JC-1 fluorescence, basal, 24 h, 100 nL, profiling panel (AID 1138); conditions: higher = more signal;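 also: A549 lung adenocarcinoma cells under basal conditions with no added stimulus; test concentration not given here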

| SMILES | z-score |
| --- | --- |
| COCCCNC(=O)[C@@H]1c2ccccc2C(=O)N(C2Cc3ccccc3C2)[C@H]1c1ccc(CO)cc1 | 2.76 |
| COc1ccc([Si](C)(C)[C@H]2[C@H](CCO)O[C@@]3(C(=O)N(Cc4ccccc4)c4ccc(N5CCOC5=O)cc43)[C@@H]2C)cc1 | 0.571 |
| C[C@@]12COC[C@]13C=C(Br)[C@H](C2)[C@@]1(CO1)C3=O | 1.02 |
| Nc1cc(Br)ccc1C(=O)O | 1.28 |
| COC(=O)[C@@]1(Cc2ccccc2)[C@H]2c3cc(C(=O)N(C)C)n(CCn4cc([N+](=O)[O-])nc4C)c3C[C@H]2CN1C(=O)c1ccccc1 | -0.22 |
| C=C(/C(=C/C[C@@H](OC(C)=O)c1ccc(CO)o1)c1cc(C(=O)OC)ccc1OC)C(C)C | -0.237 |
| CC(C)C(=C=CC[C@H](O)c1cccc(OCCO)c1)CCO | 0.346 |
| C=CCN1C(=O)[C@]2(O[C@H](CCO)[C@@H]([Si](C)(C)c3ccc(OC)cc3)[C@@H]2C)c2cc(NC(=O)c3ccc(OC)cc3)ccc21 | -1 |
| CC(=O)NCCCC[C@@H]1NC(=O)[C@@H]2C[C@H](C(=O)NCCCCCCN)[C@H](c3cccc(OCCO)c3)N2C1=O | 0.266 |
| CN(C)CCCCNC(=O)[C@H]1C[C@H]2C(=O)N[C@@H](CCCC[N+](C)(C)C)C(=O)N2[C@H]1c1ccc(O)cc1 | -0.247 |
| CC(C)N1CC=CC23O[C@@H]4/C=C\CCCOC(=O)C4[C@H]2C(=O)N(CCCCCCO)[C@@H]3C1=O (stereo not given in full) | 1.49 |
| O=C(CS)NCCCCCCNC(=O)[C@@H]1C[C@@H]2C(=O)NCC(=O)N2[C@@H]1c1ccc(O)cc1 | 0.601 |
| COc1ccc([Si](C)(C)[C@H]2[C@H](CCO)O[C@@]3(C(=O)N(Cc4ccccc4)c4ccc(N5C(=O)c6ccccc6Oc6ccccc65)cc43)[C@@H]2C)cc1 | 0.616 |
| NC(=O)[C@H]1[C@@H]2C(=O)O[C@@H](c3ccccc3)[C@@H](c3ccccc3)N2[C@@H](c2ccc(O)cc2)[C@]12C(=O)Nc1ccccc12 | -0.186 |
| [N-]=[N+]=NCc1ccccc1[C@@H]1OC(c2ccc(OCCCO)cc2)=N[C@]1(Cc1ccccc1)C(=O)NCCN1CCOCC1 | 2.27 |
| O=C1C2C=CC(C(O)c3ccc4c(c3)OCO4)N(Nc3ccccc3)C2C(=O)N1c1ccccc1 (stereo not given) | 0.279 |
| O=C(CS)NCCCCCNC(=O)[C@@H]1C[C@@H]2C(=O)N[C@@H](Cc3ccccc3)C(=O)N2[C@@H]1c1cccc(OCCO)c1 | 0.296 |
| NCCCCCNC(=O)[C@@H]1C[C@@H]2C(=O)N3CCC[C@H]3C(=O)N2[C@@H]1c1ccc(O)cc1 | 0.375 |
| COc1cc(NN2C(C(O)c3ccccc3)C=CC3C(=O)N(C)C(=O)C32)cc(OC)c1OC (stereo not given) | -0.109 |
| CC=CC(O)C1C=CC2C(=O)NC(=O)C2N1Nc1ccccn1 (stereo not given) | 0.514 |
| COCCOC(=O)N1C(=O)[C@@]2(c3ccccc31)[C@H](c1ccccc1OCCO)N1[C@H](c3ccccc3)[C@H](c3ccccc3)OC(=O)[C@H]1[C@@H]2C(N)=O | -0.206 |
| COc1cc(NN2C(C(O)c3ccc(I)cc3)C=CC3C(=O)N(c4ccccc4)C(=O)C32)cc(OC)c1OC (stereo not given) | 0.235 |
| [N-]=[N+]=NCc1ccccc1[C@@H]1OC(c2ccc(OCCCO)cc2)=N[C@]1(Cc1ccccc1N=[N+]=[N-])C(=O)NCCN1CCOCC1 | 2.23 |
| C=C(/C(=C/C[C@H](OC(=O)c1ccncc1)c1ccccc1OCCO)c1cnc2ccccc2c1)C(C)C | 0.707 |
| C=CCNC(=O)[C@@H]1[C@H]2C(=O)O[C@H](c3ccccc3)[C@H](c3ccccc3)N2[C@H](c2ccc(OCCO)cc2)[C@@]12C(=O)N(C(=O)OCCOC)c1ccc(C#CCCO)cc12 | -0.295 |
| C=C[C@H](C)[C@H](OC(=O)Nc1ccc(OC)cc1)c1ccc(OCCO)cc1 | 0.927 |
| COc1ccc(C#Cc2ccc3c(c2)[C@]2(C(=O)N3)[C@H](C(=O)N3CCCCCCC3)[C@H]3C(=O)O[C@H](c4ccccc4)[C@H](c4ccccc4)N3[C@@H]2c2ccc(O)cc2)cc1 | -0.316 |
| NCCCCCNC(=O)[C@H]1C[C@H]2C(=O)N[C@@H](Cc3ccccc3)C(=O)N2[C@H]1c1ccc(O)cc1 | -0.421 |
| CC(C)c1ccc(NN2C(C(O)Cc3ccccc3)C=CC3C(=O)N(c4ccccc4)C(=O)C32)cc1 (stereo not given) | -1.24 |
| Cc1ccc(S[C@]2(C(=O)NCc3ccccc3)CC(=O)N(Cc3cc(C(F)(F)F)cc(C(F)(F)F)c3)[C@@H]2c2ccc(CO)cc2I)cc1 | 1.61 |
